Source: the supplement of paper PMC11732987, “Enantioselective OTUD7B fragment discovery through chemoproteomics screening and high-throughput optimisation” (Communications Chemistry, 2025)

Columns and labels:
Assay in all cases: log2 ratio of Biotin-Ahx-Ub-VS probe labelling (fragment/DMSO); higher = less target engagement (more negative = stronger competition), active = hit call of the paper (q ≤ 0.05, log2 ratio ≤ -1)
Conditions in all cases: compound concentration: 200 uM; treatment time: 3 h
ALG13 = biological target: T1, ALG13 (UniProt Q9NP73)
T1 sequence (whole entry): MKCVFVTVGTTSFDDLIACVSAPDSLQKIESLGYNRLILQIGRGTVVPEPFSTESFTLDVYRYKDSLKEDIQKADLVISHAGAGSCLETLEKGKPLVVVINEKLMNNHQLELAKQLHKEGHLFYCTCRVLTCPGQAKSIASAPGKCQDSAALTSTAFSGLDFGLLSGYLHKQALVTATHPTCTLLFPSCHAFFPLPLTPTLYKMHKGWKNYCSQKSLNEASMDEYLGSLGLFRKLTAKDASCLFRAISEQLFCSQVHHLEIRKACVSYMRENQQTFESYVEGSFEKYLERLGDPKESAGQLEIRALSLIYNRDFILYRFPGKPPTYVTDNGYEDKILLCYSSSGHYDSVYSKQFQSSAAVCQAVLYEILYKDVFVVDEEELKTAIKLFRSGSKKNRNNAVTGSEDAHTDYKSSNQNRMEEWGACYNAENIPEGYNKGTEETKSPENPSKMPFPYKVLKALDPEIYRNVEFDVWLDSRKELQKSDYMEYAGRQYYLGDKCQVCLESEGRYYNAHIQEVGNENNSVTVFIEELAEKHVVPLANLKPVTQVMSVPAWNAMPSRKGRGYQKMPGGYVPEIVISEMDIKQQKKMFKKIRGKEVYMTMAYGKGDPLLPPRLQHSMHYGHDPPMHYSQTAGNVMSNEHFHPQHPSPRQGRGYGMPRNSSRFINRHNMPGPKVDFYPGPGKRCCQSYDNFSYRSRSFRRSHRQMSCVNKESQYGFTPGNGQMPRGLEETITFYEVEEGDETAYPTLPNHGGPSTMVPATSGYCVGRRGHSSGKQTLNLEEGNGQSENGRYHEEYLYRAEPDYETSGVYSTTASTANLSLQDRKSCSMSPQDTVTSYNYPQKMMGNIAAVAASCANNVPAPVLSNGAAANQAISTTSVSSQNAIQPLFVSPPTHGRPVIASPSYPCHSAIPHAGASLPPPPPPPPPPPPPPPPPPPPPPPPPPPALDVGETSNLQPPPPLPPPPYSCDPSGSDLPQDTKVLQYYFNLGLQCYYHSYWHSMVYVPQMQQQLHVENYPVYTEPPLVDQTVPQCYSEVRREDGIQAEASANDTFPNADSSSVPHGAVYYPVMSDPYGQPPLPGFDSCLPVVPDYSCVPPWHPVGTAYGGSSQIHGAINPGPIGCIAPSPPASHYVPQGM
In short: (§1)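 HEK293T lysate (495 µg per sample, in Tris/CHAPS/IGEPAL buffer with protease inhibitors) was treated in triplicate with fragment at 200 µM or with DMSO for 3 h. It was then treated with Biotin-Ahx-Ub-VS (0.5 µM final) for 1 h. Labelled DUBs were NeutrAvidin-enriched, digested with LysC and trypsin, and run by diaPASEF LC-MS/MS. Spectronaut label-free quantities were global-median-normalised. Values are average log2 ratios fragment/DMSO by unpaired t-test, using proteins with ≥2 unique peptides.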

ATXN3 = ATXN3 (UniProt P54252)
Sequence of ATXN3 (P54252 whole entry): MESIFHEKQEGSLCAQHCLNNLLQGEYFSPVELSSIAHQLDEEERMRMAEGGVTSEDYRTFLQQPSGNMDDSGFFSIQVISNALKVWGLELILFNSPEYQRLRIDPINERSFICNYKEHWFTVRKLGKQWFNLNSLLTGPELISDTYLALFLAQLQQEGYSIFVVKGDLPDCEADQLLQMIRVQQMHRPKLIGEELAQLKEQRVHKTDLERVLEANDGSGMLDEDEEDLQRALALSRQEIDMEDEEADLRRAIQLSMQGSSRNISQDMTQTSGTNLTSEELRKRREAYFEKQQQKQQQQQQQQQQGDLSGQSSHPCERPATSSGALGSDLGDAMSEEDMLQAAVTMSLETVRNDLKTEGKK
In short: as §1

BAP1 = biological target: T2, BAP1 (UniProt Q92560)
T2 sequence (whole entry): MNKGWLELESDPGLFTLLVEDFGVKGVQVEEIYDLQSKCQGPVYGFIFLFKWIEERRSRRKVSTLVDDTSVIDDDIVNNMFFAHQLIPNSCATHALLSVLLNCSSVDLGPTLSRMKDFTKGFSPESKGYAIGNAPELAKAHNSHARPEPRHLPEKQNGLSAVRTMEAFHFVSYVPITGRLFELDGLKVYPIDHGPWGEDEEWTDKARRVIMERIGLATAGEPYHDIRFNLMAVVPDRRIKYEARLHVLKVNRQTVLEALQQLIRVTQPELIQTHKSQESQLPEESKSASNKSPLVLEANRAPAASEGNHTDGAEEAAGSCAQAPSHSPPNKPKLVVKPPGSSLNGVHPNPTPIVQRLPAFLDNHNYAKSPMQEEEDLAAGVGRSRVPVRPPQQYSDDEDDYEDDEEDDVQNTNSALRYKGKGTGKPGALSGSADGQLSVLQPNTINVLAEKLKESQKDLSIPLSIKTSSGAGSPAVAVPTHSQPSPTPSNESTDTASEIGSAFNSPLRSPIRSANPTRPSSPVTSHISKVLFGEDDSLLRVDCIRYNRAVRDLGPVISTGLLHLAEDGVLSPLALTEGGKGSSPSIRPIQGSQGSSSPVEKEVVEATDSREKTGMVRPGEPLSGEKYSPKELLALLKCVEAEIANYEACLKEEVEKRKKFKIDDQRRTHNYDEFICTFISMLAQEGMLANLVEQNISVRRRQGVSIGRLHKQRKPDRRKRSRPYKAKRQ
In short: as §1

EIF3F = EIF3F (UniProt O00303)
Sequence of EIF3F (O00303 whole entry): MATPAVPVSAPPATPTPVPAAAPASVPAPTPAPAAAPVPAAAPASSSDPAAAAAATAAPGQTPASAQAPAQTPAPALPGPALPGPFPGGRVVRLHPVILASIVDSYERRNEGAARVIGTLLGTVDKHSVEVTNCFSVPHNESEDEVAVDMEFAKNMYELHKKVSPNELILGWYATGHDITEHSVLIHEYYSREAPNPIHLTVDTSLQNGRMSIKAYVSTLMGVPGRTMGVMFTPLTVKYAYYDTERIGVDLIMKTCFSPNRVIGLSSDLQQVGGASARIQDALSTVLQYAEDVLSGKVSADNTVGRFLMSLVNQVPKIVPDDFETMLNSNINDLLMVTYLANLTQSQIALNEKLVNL
In short: as §1

EIF3H = EIF3H (UniProt O15372)
Sequence of EIF3H (O15372 whole entry): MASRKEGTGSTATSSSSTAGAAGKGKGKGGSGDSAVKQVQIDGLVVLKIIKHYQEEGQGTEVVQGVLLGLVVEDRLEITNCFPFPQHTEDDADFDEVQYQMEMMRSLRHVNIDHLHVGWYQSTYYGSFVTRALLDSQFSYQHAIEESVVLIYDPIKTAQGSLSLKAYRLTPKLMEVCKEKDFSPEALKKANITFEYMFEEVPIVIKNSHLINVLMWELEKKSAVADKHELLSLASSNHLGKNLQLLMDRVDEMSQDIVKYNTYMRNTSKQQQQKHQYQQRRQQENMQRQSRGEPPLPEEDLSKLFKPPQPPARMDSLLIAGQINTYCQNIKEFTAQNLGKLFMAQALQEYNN
In short: as §1

FAM105A = biological target: T3, FAM105A (UniProt Q9NUU6)
T3 sequence (whole entry): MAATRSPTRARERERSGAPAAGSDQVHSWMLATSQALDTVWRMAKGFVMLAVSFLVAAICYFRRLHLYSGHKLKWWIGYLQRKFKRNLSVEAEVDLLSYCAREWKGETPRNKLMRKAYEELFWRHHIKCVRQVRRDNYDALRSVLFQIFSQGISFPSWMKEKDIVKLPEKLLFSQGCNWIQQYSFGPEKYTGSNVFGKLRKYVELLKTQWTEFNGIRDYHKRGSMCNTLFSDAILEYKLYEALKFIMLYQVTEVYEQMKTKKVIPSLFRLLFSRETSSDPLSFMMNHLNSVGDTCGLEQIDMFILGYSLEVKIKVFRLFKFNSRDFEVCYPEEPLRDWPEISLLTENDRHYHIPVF
In short: as §1

OTUB1 = OTUB1 (UniProt Q96FW1)
Sequence of OTUB1 (Q96FW1 whole entry): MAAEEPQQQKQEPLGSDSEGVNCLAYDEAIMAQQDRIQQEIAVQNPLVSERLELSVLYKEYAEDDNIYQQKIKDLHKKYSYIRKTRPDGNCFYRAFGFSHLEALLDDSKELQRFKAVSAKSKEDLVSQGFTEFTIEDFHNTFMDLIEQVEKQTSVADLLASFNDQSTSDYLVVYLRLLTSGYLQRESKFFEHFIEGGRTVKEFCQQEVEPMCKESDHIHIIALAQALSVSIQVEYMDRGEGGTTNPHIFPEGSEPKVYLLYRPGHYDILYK
In short: as §1

OTUD4 = biological target: T4, OTUD4 (UniProt Q01804)
T4 sequence (whole entry): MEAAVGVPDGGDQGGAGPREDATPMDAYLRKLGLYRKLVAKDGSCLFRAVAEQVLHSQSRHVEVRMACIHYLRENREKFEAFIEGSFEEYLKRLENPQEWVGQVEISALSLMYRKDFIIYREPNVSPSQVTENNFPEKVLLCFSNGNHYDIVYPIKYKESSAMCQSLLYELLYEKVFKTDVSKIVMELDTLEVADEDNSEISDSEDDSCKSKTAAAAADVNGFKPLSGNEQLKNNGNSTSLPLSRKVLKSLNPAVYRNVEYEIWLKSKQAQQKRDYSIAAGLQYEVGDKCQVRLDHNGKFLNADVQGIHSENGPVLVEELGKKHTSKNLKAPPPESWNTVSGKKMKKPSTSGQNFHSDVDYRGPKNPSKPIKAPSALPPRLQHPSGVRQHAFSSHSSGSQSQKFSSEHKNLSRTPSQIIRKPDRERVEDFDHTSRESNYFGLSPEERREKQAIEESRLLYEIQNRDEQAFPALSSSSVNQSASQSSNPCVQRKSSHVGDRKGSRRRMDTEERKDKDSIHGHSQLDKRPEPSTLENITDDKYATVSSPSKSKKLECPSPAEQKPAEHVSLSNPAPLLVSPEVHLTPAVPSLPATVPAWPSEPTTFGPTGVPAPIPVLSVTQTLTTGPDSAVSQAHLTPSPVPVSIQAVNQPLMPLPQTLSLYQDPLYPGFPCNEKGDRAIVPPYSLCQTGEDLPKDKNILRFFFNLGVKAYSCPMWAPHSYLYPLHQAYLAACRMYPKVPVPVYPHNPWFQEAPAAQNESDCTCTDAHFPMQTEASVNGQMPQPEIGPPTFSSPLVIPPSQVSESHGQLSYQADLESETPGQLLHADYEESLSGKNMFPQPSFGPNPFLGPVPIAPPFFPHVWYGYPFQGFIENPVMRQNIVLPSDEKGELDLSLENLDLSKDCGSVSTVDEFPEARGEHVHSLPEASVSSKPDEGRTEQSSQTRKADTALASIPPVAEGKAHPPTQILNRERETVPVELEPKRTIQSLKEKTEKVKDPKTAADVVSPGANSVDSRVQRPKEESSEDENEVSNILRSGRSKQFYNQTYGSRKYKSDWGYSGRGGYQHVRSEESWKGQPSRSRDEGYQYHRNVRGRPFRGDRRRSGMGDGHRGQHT
In short: as §1

OTUD5 = biological target: T5, OTUD5 (UniProt Q96G74)
T5 sequence (whole entry): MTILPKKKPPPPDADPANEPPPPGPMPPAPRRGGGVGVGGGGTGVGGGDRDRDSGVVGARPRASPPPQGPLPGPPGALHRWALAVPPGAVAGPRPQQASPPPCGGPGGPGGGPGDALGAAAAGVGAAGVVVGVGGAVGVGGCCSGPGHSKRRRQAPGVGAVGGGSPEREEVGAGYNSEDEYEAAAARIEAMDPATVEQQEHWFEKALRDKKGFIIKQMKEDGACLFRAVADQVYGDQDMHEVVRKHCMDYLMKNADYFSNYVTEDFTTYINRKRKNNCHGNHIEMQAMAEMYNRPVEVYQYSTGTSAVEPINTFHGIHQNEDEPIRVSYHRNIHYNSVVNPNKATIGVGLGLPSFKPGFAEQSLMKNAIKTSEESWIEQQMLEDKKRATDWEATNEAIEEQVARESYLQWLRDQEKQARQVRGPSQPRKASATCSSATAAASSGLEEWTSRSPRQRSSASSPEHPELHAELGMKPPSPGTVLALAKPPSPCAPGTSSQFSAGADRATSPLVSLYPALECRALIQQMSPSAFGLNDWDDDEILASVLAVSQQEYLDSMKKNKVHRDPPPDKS
In short: as §1

Measured: log2 ratio of Biotin-Ahx-Ub-VS probe labelling

O=C(CCl)N1CCCN(C(=O)c2ccc(Cl)cc2)CC1
inactive: ALG13 -0.303 | ATXN3 -0.712 | BAP1 -0.719 | EIF3F -0.31 | EIF3H 0.393 | FAM105A 0.113 | OTUB1 -0.428 | OTUD4 -0.424 | OTUD5 -0.688
